Data reported in PubChem BioAssay (NCATS).
“And” between values parts separate entries of the source, which are not always exact repeats. Equal values may be shown once. Records with an inconclusive call do not appear. The source made the active and inactive calls. Unless noted, calls follow the shape of the dose curve; as a rule, active = well fitted curve in the direction sought with a large enough effect; inconclusive = small, poorly fitted or top-dose-only effect, or another doubt; inactive = no such curve, though single readings can be large; an effect the other way counts as inactive or inconclusive.

Legend:
[1] = target: Cellular tumor antigen p53 (Homo sapiens) (UniProt P04637); assay: Primary qHTS for small molecule compounds that upregulate eGFP-tagged delta133p53alpha (in N-terminal) cells. (AID 2060322); settings: NCI-H358 eGFP-delta133p53alpha fluorescence, 24 h; activation: stronger effect = higher value; also: nearly all actives have a fitted effect of over 75% in size; also: potency is read from the fitted curve at half-maximal effect;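 as to activation: cells pre-induced with doxycycline then dosed without doxycycline; series mostly up to about 56 µM; 0% = DMSO vehicle and 100% = reference activator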
Outline: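 NCI-H358 cells pre-induced 24 h with 10 ng/ml doxycycline for eGFP-delta133p53alpha, plated dox-free and exposed 24 h at 37C to titrated compounds. Fixed, Hoechst-stained; gated GFP peak intensity by laser scanning cytometry, normalized to DMSO (0%) and 57.5 uM 5-azacytidine (100%).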

[2] = target: Aldehyde dehydrogenase, mitochondrial (Homo sapiens) (UniProt P05091); assay: qHTS for Inhibitors of the Aldehyde Dehydrogenase Family (ALDH2) Confirmatory screens (AID 2061303; active = well fitted inhibition curve with a large enough effect; title and protocol of this record describe different tests; also: % is scaled to controls: 0 for no effect and ±100 for the full control effect; nearly all actives have a fitted effect of over 45% in size)
[3] = target: Aldehyde dehydrogenase, mitochondrial (Homo sapiens) (UniProt P05091); assay: qHTS for Inhibitors of the Aldehyde Dehydrogenase Family (ALDH2) Primary screen (AID 2061308);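 also: plate controls were vehicle for no effect and reference inhibitor for full effect; nearly all actives have a fitted effect of over 55% in size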
[4] = target: Retinal dehydrogenase 2 (Homo sapiens) (UniProt O94788); assay: qHTS for Inhibitors of the Aldehyde Dehydrogenase Family (ALDH1A2) Confirmation screens (AID 2061314); also: % is scaled to controls: 0 for no effect and ±100 for the full control effect; nearly all actives have a fitted effect of over 65% in size
[5] = target: Retinaldehyde dehydrogenase 3 (Homo sapiens) (UniProt P47895); assay: qHTS for Inhibitors of the Aldehyde Dehydrogenase Family (ALDH1A3) Primary screen (AID 2061315);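 also: plate controls were DMSO vehicle for no effect and reference inhibitor for full effect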
[6] = qHTS for Inhibitors of the Aldehyde Dehydrogenase Family (ALDH1A2, ALDH1A3, ALDH2, ALDH3A1) (AID 2061307); also: % is scaled to controls: 0 for no effect and ±100 for the full control effect; nearly all actives have a fitted effect of over 50% in size
[7] = target: Retinaldehyde dehydrogenase 3 (Homo sapiens) (UniProt P47895); assay: qHTS for Inhibitors of the Aldehyde Dehydrogenase Family (ALDH1A3) Confirmatory screens (AID 2061311); also: % is scaled to controls: 0 for no effect and ±100 for the full control effect; nearly all actives have a fitted effect of over 60% in size
[8] = target: Aldehyde dehydrogenase 1A1 (Homo sapiens) (UniProt P00352); assay: qHTS for Inhibitors of the Aldehyde Dehydrogenase Family (ALDH1A1) Confirmatory screens (AID 2061316); also: % is scaled to controls: 0 for no effect and ±100 for the full control effect; nearly all actives have a fitted effect of over 65% in size
[9] = target: Retinaldehyde dehydrogenase 3 (Homo sapiens) (UniProt P47895); assay: qHTS for Inhibitors of the Aldehyde Dehydrogenase Family (ALDH1A3) Validation screen (AID 2061312); also: % is scaled to controls: 0 for no effect and ±100 for the full control effect; nearly all actives have a fitted effect of over 45% in size

Chain of Cellular tumor antigen p53 (Homo sapiens) (P04637 whole entry, looked up): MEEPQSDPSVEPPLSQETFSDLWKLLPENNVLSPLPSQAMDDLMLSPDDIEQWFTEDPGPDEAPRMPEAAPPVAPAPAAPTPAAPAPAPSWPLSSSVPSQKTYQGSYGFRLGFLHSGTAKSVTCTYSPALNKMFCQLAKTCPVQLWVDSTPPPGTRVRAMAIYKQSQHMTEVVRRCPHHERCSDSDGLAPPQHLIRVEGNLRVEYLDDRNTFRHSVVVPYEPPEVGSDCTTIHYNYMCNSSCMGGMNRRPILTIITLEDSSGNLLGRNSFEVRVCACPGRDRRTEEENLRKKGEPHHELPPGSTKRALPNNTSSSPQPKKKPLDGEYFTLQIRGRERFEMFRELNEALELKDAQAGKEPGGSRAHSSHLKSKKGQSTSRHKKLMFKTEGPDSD

CCC1NC(=O)C2C(Cl)C(Cl)CN2C(=O)C(CC)NC(=O)CC(c2ccccc2)NC(=O)C(CO)NC1=O (configuration not stated)
inactive: activation [1] -6.87% | Potency [2] | Potency [3] | Potency [4] | Potency [5]

C=CC(C)(C)c1[nH]c2c(CC=C(C)C)cc(CC=C(C)C)cc2c1C[C@@H]1NC(=O)[C@H](C)NC1=O
inactive: activation [1] 14.3% | Potency [3]

COc1cc2c(cc1O)C1(C)CCC(O)C(C)(C)C1CC2=O (configuration not stated)
inactive: activation [1] -4.58% | Potency [3]

COc1ccc2c(C(=O)c3ccc(Cl)cc3)c(C)n(CC(=O)O)c2c1
inactive: activation [1] -36.8% | Potency [6] | Potency [3] | Potency [7] | Potency [4] | Potency [5] | Potency [8]

CCC(C)C1NC(=O)C(C(C)=O)=C1O (configuration not stated)
inactive: activation [1] 13% | Potency [2] | Potency [6] | Potency [3] | Potency [5]

CCCCCn1cc(C(=O)Cc2ccccc2OC)c2ccccc21
inactive: activation [1] 3.34% | Potency [3] | Potency [9] | Potency [5]

N#Cc1ccccc1-c1cc(-c2ccccn2)cn(-c2ccccc2)c1=O
inactive: activation [1] 10.5% | Potency [3] | Potency [9] | Potency [5]

COc1ccc2[nH]c(-c3ccccc3)c(CCN(C)C)c2c1
inactive: activation [1] -11% | Potency [3] | Potency [9] | Potency [5]

NC(=O)c1ncn2c1CN=C(c1ccccc1Br)c1cc(F)ccc1-2
inactive: activation [1] -14.3% | Potency [3] | Potency [9] | Potency [5]

COC1(C[S@@](=O)c2ccccc2)CCN(CCc2c[nH]c3ccc(F)cc23)CC1
inactive: activation [1] -6.68% | Potency [3] | Potency [9] | Potency [5]

CCOC(=O)c1cncn1C(C)c1ccccc1 (configuration not stated)
inactive: activation [1] 10% and 2.86% | Potency [3] | Potency [9] | Potency [5]

Cc1cccc(NC(=O)N[C@@H]2N=C(c3ccccc3)c3ccccc3N(C)C2=O)c1
inactive: activation [1] -11% | Potency [3] | Potency [9] | Potency [5]

Clc1ccc(OCC2=NCCN2)cc1Cl
inactive: activation [1] -0.955% | Potency [3] | Potency [9] | Potency [5]

CCOC(=O)C1(CCc2ccccc2)CCN(Cc2ccc(NC(C)=O)cc2)CC1
inactive: activation [1] -12.4% | Potency [3] | Potency [9] | Potency [5]

CC(N)Cc1c[nH]c2ccccc12 (configuration not stated)
inactive: activation [1] 12.4% | Potency [3] | Potency [9] | Potency [5]

CN1C(=O)[C@@H](Cc2c[nH]c3ccccc23)N=C(c2ccccc2F)c2ccccc21
inactive: activation [1] 15.8% | Potency [3] | Potency [9] | Potency [5]

CN1CCCCC1Cn1cc(C(=O)c2cc([N+](=O)[O-])ccc2I)c2ccccc21 (configuration not stated)
inactive: activation [1] 23.9% | Potency [3] | Potency [9] | Potency [5]

CCCCN1[C@@H]2CC[C@H]1CC(OC(c1ccc(F)cc1)c1ccc(F)cc1)C2 (some centres not stated)
inactive: activation [1] 2.39% | Potency [3] | Potency [9] | Potency [5]

Cc1cccc(NC(=O)NC2N=C(c3ccccc3)c3ccccc3N(CC(=O)c3ccccc3C)C2=O)c1 (configuration not stated)
inactive: activation [1] -13.8% | Potency [3] | Potency [9] | Potency [5]

C[C@H]1CN(Cc2ccc(CC(=O)N3CCC(Nc4cccc(F)c4)CC3)cc2)CCN1
inactive: activation [1] -12.4% | Potency [3] | Potency [9] | Potency [5]

CN1[C@@H]2CC[C@H]1CC(OC(=O)C1C=Nc3ccccc31)C2 (some centres not stated)
inactive: activation [1] -7.64% | Potency [3] | Potency [9] | Potency [5]

CN(C(=O)Cc1ccccc1)C(CN1CCCC1)c1ccccc1 (configuration not stated)
inactive: activation [1] -0.477% | Potency [3] | Potency [9] | Potency [5]

CCN1C[C@]2(OC(=O)c3ccccc3NC(C)=O)CC[C@H](OC)[C@@]34[C@@H]2C[C@@H]([C@@H]13)[C@@]1(O)C[C@H](OC)[C@H]2C[C@@H]4[C@]1(O)[C@H]2OC
inactive: activation [1] -6.68% | Potency [3] | Potency [9] | Potency [5]

CC1(C)C(=O)N(c2ccc(C#N)c(C(F)(F)F)c2)C(=S)N1c1ccc(C(N)=O)c(F)c1
inactive: activation [1] 1.43% | Potency [3] | Potency [9] | Potency [5]

CN=C(NS(=O)(=O)c1ccc(Cl)cc1)N1C[C@H](c2ccccc2)C(c2ccc(Cl)cc2)=N1
inactive: activation [1] 1.91% | Potency [3] | Potency [9] | Potency [5]

CN[C@H]1[C@H](O)[C@H](O[C@@H]2[C@@H](O)[C@H](O[C@H]3O[C@H]([C@H](C)O)[C@@H](O)[C@H](O)[C@H]3N)[C@@H](N)C[C@H]2N)OC[C@@]1(C)O
inactive: activation [1] -4.3% | Potency [3] | Potency [9] | Potency [5]

N#Cc1ccc([C@H]2CCCC[C@H]2O)cc1C(F)(F)F
inactive: activation [1] 11% | Potency [3] | Potency [9] | Potency [5]

O=C(N1CCOCC1)N1CCN(c2ccc(Cl)cc2)CC1
inactive: activation [1] 10% | Potency [3] | Potency [9] | Potency [5]

OC1(c2ccc(Cl)cc2)c2ccccc2C2=NCCN21 (configuration not stated)
inactive: activation [1] 6.21% | Potency [3] | Potency [9] | Potency [5]

CN1C2CCC1CC(OC(=O)N1Cc3ccccc3NC1=O)C2 (configuration not stated)
inactive: activation [1] 1.43% | Potency [3] | Potency [9] | Potency [5]

O=C(N1CCCCC1Cc1ccccc1)n1cc(-c2ccc(-c3ccccc3)cc2)nn1 (configuration not stated)
inactive: activation [1] 1.43% | Potency [3] | Potency [9] | Potency [5]

CCc1nn(C)c(C(=O)NCc2ccc(Oc3ccc(C)cc3)cc2)c1Cl
inactive: activation [1] 1.43% | Potency [3] | Potency [9] | Potency [5]

C1=C2CCCN[C@H]2[C@@H]2C[C@H]1[C@H]1CCCCN1C2
inactive: activation [1] -9.55% | Potency [3] | Potency [9] | Potency [5]

C[C@H]1CN(CC[C@H](O)C2CCCCC2)CC[C@@]1(C)c1cccc(O)c1
inactive: activation [1] -6.21% | Potency [3] | Potency [9] | Potency [5]

Cc1cn(C[C@H](N)C(=O)O)c(=O)n(Cc2cc(-c3ccccc3)sc2C(=O)O)c1=O
inactive: activation [1] 8.11% | Potency [3] | Potency [9] | Potency [5]

CN(C)CCc1c[nH]c2ccc(CN3CCN(C)S3(=O)=O)cc12
inactive: activation [1] -4.3% | Potency [3] | Potency [9] | Potency [5]

C[C@H](NC(=O)Cc1cc(F)cc(F)c1)C(=O)N[C@@H]1N=C(c2ccccc2)c2ccccc2N(C)C1=O
inactive: activation [1] 21% | Potency [3] | Potency [9] | Potency [5]

c1ccc(C2(c3ccccc3)OC[C@@H]([C@H]3CCCCN3)O2)cc1
inactive: activation [1] 2.86% | Potency [3] | Potency [9] | Potency [5]

N#Cc1cn([C@@H]2O[C@H](CO)[C@H](O)[C@@H]2O)c2ncnc(N)c12
active: Potency [1] 75.7 nM
inactive: Potency [3] | Potency [9] | Potency [5]

CC1(C)C(=O)N(c2ccc(C#N)c(C(F)(F)F)c2)C(=O)N1CCCCO
inactive: activation [1] -17.7% | Potency [3] | Potency [9] | Potency [5]

Cc1c(Cl)cccc1S(=O)(=O)Nc1nc(CC(=O)N2CCN(C)CC2)cs1
inactive: activation [1] -6.21% | Potency [3] | Potency [9] | Potency [5]

CCCCCCn1c(=O)c(C(=O)Nc2ccc(C(=O)OCCC)cc2)c(O)c2ccccc21
inactive: activation [1] 4.3% | activity change, negative = inhibition [3] 11.3% [at 11.2 µM] | Potency [9] | activity change, negative = inhibition [5] 11.2% [at 11.2 µM]

CN(C(=O)C(c1ccccc1)c1ccccc1)[C@H](CN1CC[C@H](O)C1)c1ccccc1
inactive: activation [1] 14.8% | Potency [3] | Potency [9] | Potency [5]

Cc1ccccc1CN1CCC(N2CCC(n3c(=O)[nH]c4ccccc43)CC2)CC1
inactive: activation [1] -15.8% | Potency [3] | Potency [9] | Potency [5]
